Structures are written as SMILES. Compounds without any hit were thinned out: in the full panel of roughly 83,000, 20% have a hit.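 Growth was measured after 48 h exposure to one concentration of compound in 96-well plates. Values under 10 count as active.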 Values without a mark were called inactive. Activity calls are given as the source filed them.

The assay has as its system NCI/ADR-RES ovarian. Briefly: NCI-60 one-dose screen, 48 h (100 = growth as untreated, 0 = no growth, -100 = all killed). The note with it: 10 µM unless noted.
Consider `N=C(N)c1ccc(-c2ccc(-c3ccc(Cl)cc3)o2)nc1`, for which the growth is -69.7% (active). With `NC(=O)c1c(NC(=O)c2ccc(OCC3CCCO3)cc2)sc2c1CCCC2` (centres undefined) the figure was 97.1%; with `Cc1cc(-c2ccccc2)c(C)n1Cc1ccc(Cl)cc1`, 14%; with `Clc1cccc(Cl)c1Cn1c(-c2cncs2)nc2ccccc21`, 73%. The result for `Cc1ccc(Cn2c(-c3nonc3N)nc3ccccc32)cc1` reads 49.2%; that for `CC/C(=C(\c1ccc(O)cc1)c1ccc(OCCN(C)CCN(C)C(=O)CCC(=O)c2c(C)[nH]c(/C=C3\N=C(c4ccc[nH]4)C=C3OC)c2C)cc1)c1ccccc1`, 79.8%. As to `NC(N)=NC(N)=Nc1ccccc1-c1ccccc1`, the growth is 117%. On to `COc1cc(/C=C/C(=O)c2ccc(NC(=O)CN3CCN(c4cc5c(cc4F)c(=O)c(C(=O)O)cn5C4CC4)CC3)cc2)cc(OC)c1OC`, for which the growth was 98.2%. The result for `COc1ccc(-c2nc(-c3ccccc3)c(-c3ccccc3)n2C2CC2)cc1OC1CCCCC1` reads 55.3%; that for `CCOC(=O)[C@H](CSSc1ncnc2cc[nH]c12)NC(=O)[C@@H](C)c1ccc2cc(OC)ccc2c1`, 18.6%; that for `COC(=O)c1ccc2nc(-c3cc4ccccc4n3C)n(CCCCOc3cc4c(cc3OC)C(=O)N3CCC[C@H]3C=N4)c2c1`, 29.5%. The result for `COc1cc2c(cc1OC)C1(C)N(CC2)C(=O)OC1(C)C` (centres undefined) reads 105%; that for `CN1CCN(c2ccc3cc(-c4nc5ccccc5[nH]4)c(=O)oc3c2)CC1`, 86.9%. With `Nc1c(C(=O)Nc2cccc(C(F)(F)F)c2)sc2nc3c(cc12)CCCCC3` the figure was 17.1%; with `COC1=CC(c2ccc[nH]2)=N/C1=C\c1[nH]c(C)c(CCCn2cc(CCCCCCCCC[C@@H]3Cc4cc(O)ccc4C4CC[C@]5(C)[C@@H](O)CC[C@H]5C43)nn2)c1C` (some centres undefined), 69.5%. Regarding `O=C(CN1CCN(c2cc3c(cc2F)c(=O)c(C(=O)O)cn3C2CC2)CC1)Nc1ccc(C(=O)/C=C/c2ccccc2)cc1`, the growth was 93.5%.

On to `Cc1cc(Cl)ccc1OC(C)C(=O)Nc1nnc(C2CC2)s1` (centres undefined), for which the growth is 96.6%. The result for `COc1ccc(/C(=N/O)c2cc(F)c(F)c(OC)c2F)cc1O` reads 17.4%. Consider `COc1ccc(C(=O)c2cc(OC)c(OC)c(OC)c2)cc1/C=C/C(=O)c1ccc2c(c1)OCO2`, for which the growth is 5.77% (active). As to `CSc1ccccc1C#C/C=C\C#Cc1ccccc1N1CCCCC1=O`, the growth was 102%. Take `CCCCCCC[C@@H](O)CC(=O)N[C@H](CCCCN)C(=O)N[C@H](Cc1c[nH]c2ccccc12)C(=O)NC(CCCCN)C(=O)N[C@H](CC(C)C)C(=O)N[C@H](Cc1ccccc1)C(=O)N[C@H](CCCCN)C(=O)N[C@H](CCCCN)C(=O)N[C@H](CC(C)C)C(=O)N1CCCC1C(=O)N[C@H](CCCCN)C(=O)N[C@H](Cc1ccccc1)C(=O)N[C@H](CC(C)C)C(=O)N[C@H](Cc1c[nH]cn1)C(=O)N[C@H](CC(C)C)C(=O)N[C@H](C)C(=O)N[C@H](CCCCN)C(=O)N[C@H](CCCCN)C(=O)N[C@H](Cc1ccccc1)C(=O)O` (some centres undefined): the growth is -23.6% (active). The result for `Cc1ccc2c(c1)ncn2-c1ncnc2c1CC(C)c1ccccc1N2C` (centres undefined) reads 17.1%; that for `CCOC(=O)c1cc(/C(=N\O)c2cc(OC)c(OC)c(OC)c2)n2c(C)cccc12`, 29.3%; that for `Nc1c(C(=O)Nc2cccc(C(F)(F)F)c2)sc2nc3c(cc12)CCCCCC3`, 12%. With `Cc1ccc(Cn2c(-c3cccs3)nc3ccccc32)cc1`, the growth was 85.6%. With `CCC(=O)Oc1ccc2c(c1)CC[C@@H]1[C@@H]2CC[C@]2(C)C[C@H](OC(=O)CC)C[C@@H]12` the figure was 54.2%; with `COc1ccc2c(c1)C(C)Cc1c(N(C)C)ncnc1N2C` (centres undefined), 36.2%. The result for `Cc1cc2c(C(C)C)c(O)c(O)c(C=NCCCCCCC(=O)O)c2c(O)c1-c1c(C)cc2c(C(C)C)c(O)c(O)c(C=NCCCCCCC(=O)O)c2c1O` reads 67.6%. The result for `COC(=O)CCCCCCN=Cc1c(O)c(O)c(C(C)C)c2cc(C)c(-c3c(C)cc4c(C(C)C)c(O)c(O)c(C=NCCCCCCC(=O)OC)c4c3O)c(O)c12` reads 69.1%. On to `C=CCc1cc(Cl)cc2c(OC(C)=O)c(C(C)=O)c(-c3ccccc3)nc12`, for which the growth was 119%. The result for `CCN1C(=O)N[C@H]2[C@@H]3NC(=O)c4ccc(Cl)n4[C@@H]3C[C@]21O` reads 76.4%; that for `CN(C)C1CCC(NC2=CC(=O)C=CC2=O)CC1` (centres undefined), 111%. Turning to `CN1C(=O)[C@H]2c3c1cccc3[C@@]13NC(=O)O[C@H]1[C@H](CCC3(C)C)C2(C)C`, the growth was 98.8%. The result for `COc1ccc(/C=C2\CCCC3=C2NC(C)=NC3c2ccc(OC)c(OC)c2)cc1OC` (centres undefined) reads 11.2%; that for `O=C(c1ccncc1)N1N=C(c2ccc(Cl)cc2)CC1c1c[nH]c2ccccc12` (centres undefined), 97%; that for `Cc1nn(-c2ccc(Cl)cc2)c(=O)n1CCOc1ccccc1Cl`, 89.9%. Take `Cc1cc2c(c(=O)o1)C(c1ccc(OC(=O)N3CCOCC3)cc1)C(C#N)=C(N)O2` (centres undefined): the growth is 105%. Take `O=C(COc1ccccc1)N1N=C(c2ccc(Cl)cc2)CC1c1c[nH]c2ccccc12` (centres undefined): the growth was 83%. For `CC[C@H](C)[C@H]1NC(=O)[C@@H](N[C@](C)(O)[C@@H](N)CC(C)C)[C@@H](C)OC(=O)[C@H](Cc2ccc(OC)cc2)N(C)C(=O)[C@@H]2CCCN2C(=O)[C@H](CC(C)C)NC(=O)[C@@H](C)C(=O)[C@H](C(C)C)OC(=O)C[C@@H]1O`, the growth was 37.4%.

The record behind these values is PubChem BioAssay (NCI).
